The values below come from PubChem BioAssay.

A short description of experiment [1]: inhibitors of TNFa-induced NFkB p65 translocation, primary screen, imaging, HUVEC, MLSMR starter and 10KST1 sets (AID 438).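 For inhibition: signal is the nuclear over cytoplasmic p65 intensity ratio per well.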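 Note: compound added about 3h40 before a 20 min TNFalpha stimulation.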 Particulars: HUVEC TNFa-induced p65 nuclear translocation; cell count: measured here: nuclei count (cytotoxicity indicator), at 2.08 µM; inhibition: at 2 µM, stronger effect = higher value, 0% TNFa-plus-vehicle, 100% no-TNFa wells.
Experiment [2] can be described thus: inhibitors of mutant huntingtin aggregation, primary screen, imaging, exon1htt(103Q)mCFP cells, high-content imaging (AID 483;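 active = visual image review flags a hit and inhibition of aggregation exceeds 20%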;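 note: compound exposure lasted 3 days before fixation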;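 for nuclei count: percent of the per-plate median nuclei count of sample wells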). As to conditions: exon1htt(103Q)mCFP cell line, aggregate imaging, at 2 µM; inhibition of aggregation: stronger effect = higher value; nuclei count: measured here: cell count, toxicity.
The nature of experiment [3]: inhibitors of E-selectin induction by TNFa, primary screen, imaging, HUVEC, immunofluorescence, MLSMR starter and 10KST1 sets (AID 487;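 active = visually confirmed hit in the image check and inhibition above 20%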;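 for inhibition: signal is fraction of cell area covered by stained E-selectin grains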;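 for nuclei count: 100% = median nuclei count of all wells on the same plate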). Particulars: HUVEC TNFalpha-induced E-selectin immunofluorescence imaging, at 2 µM; inhibition: stronger effect = higher value; nuclei count: measured here: cell number, toxicity.
Experiment [4] deals with Voltage-gated potassium channel subunit beta-2 (Rattus norvegicus) (UniProt P62483). The experiment in a line: KvBeta enzyme negative modulators, primary screen, biochemical, NADPH fluorescence (AID 622;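 active = fluorescence slope higher than the sample average by over 3 SD, cut at about -0.22 in these data, passing the limit was not always enough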;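 note: slope of raw intensity against log time taken from 70 to 1610 s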). Particulars: recombinant KvBeta, 4-cyanobenzaldehyde reduction, at 10 µM, stronger effect = higher value.
Experiment [5] shares this target. The experiment in a line: KvBeta positive modulators, primary screen, biochemical, NADPH fluorescence (AID 623;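 active = NADPH fluorescence slope more negative than the mean of all samples by about 3 SD, 99.7% confidence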;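 note: fluorescence intensity change per second fitted from 20 to 320 s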). As to conditions: Recombinant KvBeta, NADPH fluorescence decrease slope, 10 min; at 10 µM; stronger effect = lower value.
In experiment [6] the target is Alpha-2C adrenergic receptor (Homo sapiens) (UniProt P18825). Put plainly: modulators of alpha2C/GIRK thallium flux, primary screen, cell-based, HEK293 alpha2C/GIRK1/2 (AID 624;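 active = fluorescence slope after compound addition differing from the mean of all screened samples at 99.7% confidence, in either direction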;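 note: slope of fluorescence ratio to pre-addition baseline per second over 15 to 24 s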). Particulars: thallium flux BTC fluorescence, at 10 µM, actives lie on both sides.
A short description of experiment [7]: inhibitors of Sendai virus-induced IRF3 signaling, primary screen, TLR/RLR signaling modifier project, cell-based, Sendai virus stimulus, luciferase, 10K MLSCN set (AID 602276;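 active = inhibition at or above 50% at 10 µM; inactive = inhibition below 50%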;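 note: firefly luciferase from ISG56 promoter only with Renilla not read in this screen; 0% = Sendai virus plus DMSO and 100% = medium plus DMSO without virus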). Particulars: HEK293 RL24 IRF3 luciferase reporter, at 10 µM, stronger effect = higher value. (In general: Reporter assays use an easily measured gene product as a stand-in for the process of interest.)

Experiment [8] in a line: inhibitors of poly I:C-induced TLR3 signaling, primary screen, cell-based, poly I:C stimulus, luciferase, 10K MLSCN set (AID 602277;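 active = inhibition of the reporter signal at or above 50%; inactive = inhibition below 50%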). As to conditions: HEK293-TLR3 RL24 IRF3 luciferase reporter, at 10 µM, stronger effect = higher value.

The source made the active and inactive calls.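 Rule for the calls, unless noted: active = inhibition above 20% together with a positive visual image hit; inconclusive = visual image hit but inhibition not above 20%; inactive = no visual image hit.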

In general, inhibition refers to the change of the read-out against control, counted positive when it falls.

Chain of Alpha-2C adrenergic receptor (Homo sapiens) (P18825 whole entry, looked up): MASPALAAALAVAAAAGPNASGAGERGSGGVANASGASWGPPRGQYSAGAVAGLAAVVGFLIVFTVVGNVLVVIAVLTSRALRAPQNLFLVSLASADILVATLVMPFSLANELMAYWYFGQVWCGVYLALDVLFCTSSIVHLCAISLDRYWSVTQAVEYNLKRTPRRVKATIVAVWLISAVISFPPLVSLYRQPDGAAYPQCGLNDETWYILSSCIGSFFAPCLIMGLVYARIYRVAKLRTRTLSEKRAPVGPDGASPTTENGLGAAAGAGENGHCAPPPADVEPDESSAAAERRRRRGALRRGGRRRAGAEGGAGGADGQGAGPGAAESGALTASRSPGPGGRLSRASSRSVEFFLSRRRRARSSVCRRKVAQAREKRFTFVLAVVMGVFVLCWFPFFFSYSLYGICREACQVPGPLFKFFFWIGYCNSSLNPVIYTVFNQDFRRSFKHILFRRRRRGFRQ
Chain of Voltage-gated potassium channel subunit beta-2 (Rattus norvegicus) (P62483 whole entry, looked up): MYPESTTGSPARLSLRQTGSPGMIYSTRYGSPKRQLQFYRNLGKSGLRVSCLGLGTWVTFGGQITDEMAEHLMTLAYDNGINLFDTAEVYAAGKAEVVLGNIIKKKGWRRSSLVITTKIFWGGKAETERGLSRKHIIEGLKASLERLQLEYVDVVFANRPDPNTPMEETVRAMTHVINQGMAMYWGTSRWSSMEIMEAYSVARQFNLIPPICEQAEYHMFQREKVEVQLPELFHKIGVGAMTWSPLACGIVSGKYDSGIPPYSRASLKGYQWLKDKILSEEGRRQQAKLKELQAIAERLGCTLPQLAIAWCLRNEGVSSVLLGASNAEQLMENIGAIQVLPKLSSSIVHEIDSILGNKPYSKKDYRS

With `O=C(c1ccccc1Br)N1CCN(c2ccccc2)CC1`, in experiment [1], the cell count is 619. For the same molecule, the inhibition in experiment [1] is 1.2% (inactive); in experiment [3], -38.7% (inactive); in experiment [7], 9.32% (inactive); in experiment [8] it was 14.8% (inactive). In addition, the inhibition of aggregation in experiment [2] is -1.6% (inactive). Further, the nuclei count in experiment [2] is 100%; in experiment [3] it was 123%. The fluorescence slope in experiment [4] is -0.488 (inactive). Further, the NADPH fluorescence slope in experiment [5] was -0.000203 (inactive). Besides, the slope in experiment [6] is 0.00488 (inactive).

Turning to `CCOC(=O)c1c(N)sc(C(=O)N2CCOCC2)c1C`, the cell count in experiment [1] worked out at 314. Besides, the inhibition was -11.5% (inactive) in experiment [1], -10.6% (inactive) in experiment [3], 16.8% (inactive) in experiment [7] and 18.1% (inactive) in experiment [8]. In experiment [2], the inhibition of aggregation was 12.2% (inactive). Further, the nuclei count is 103% in experiment [2] and 119% in experiment [3]. In addition, the fluorescence slope in experiment [4] was -0.345 (inactive). Moreover, in experiment [5], the NADPH fluorescence slope is 2.6e-05 (inactive). Further, the slope in experiment [6] was 0.00763 (inactive).

As for `O=C(NCC(=O)N(c1ccc2c(c1)OCCO2)C(C(=O)NC1CCCC1)c1ccco1)c1ccco1` (stereo not given), the cell count in experiment [1] worked out at 245. In addition, the inhibition is 17.9% (inactive) in experiment [1], 20.3% (inactive) in experiment [3], -2.48% (inactive) in experiment [7] and -2.78% (inactive) in experiment [8]. In experiment [2], the inhibition of aggregation was -23.9% (inactive). In addition, the figures for the nuclei count in experiment [2] and in experiment [3] were 83.9% and 95.6%, respectively. Also, the fluorescence slope in experiment [4] was -0.409 (inactive). Besides, the NADPH fluorescence slope in experiment [5] is 3.7e-05 (inactive). The slope in experiment [6] was 0.00578 (inactive).

Take `CCCCCCC(C)n1[nH]c(=O)c2c(C)cc(=O)[nH]c21` (stereo not given): the cell count in experiment [1] came out at 675. Besides, the inhibition in experiment [1] is 8.2% (inactive); in experiment [3] it was -6.2% (inactive); in experiment [7] it was 3.89% (inactive); in experiment [8], -2.25% (inactive). The inhibition of aggregation in experiment [2] was -12.3% (inactive). Also, the nuclei count in experiment [2] was 105%; in experiment [3], 91.9%. For the same molecule, the fluorescence slope in experiment [4] was -0.61 (inactive). Also, the NADPH fluorescence slope in experiment [5] is -1.7e-05 (inactive). Further, in experiment [6], the slope was 0.00325 (inactive).

Turning to `O=C(CN1C(=O)COc2ccccc21)N(Cc1cccnc1)Cc1ccccc1F`, the cell count in experiment [1] was 661. The inhibition in experiment [1] was -2.9% (inactive); in experiment [3], -6.3% (inactive); in experiment [7], 15.9% (inactive); in experiment [8], 32.6% (inactive). Moreover, the inhibition of aggregation in experiment [2] was -5.5% (inactive). The nuclei count is 77.4% in experiment [2] and 106% in experiment [3]. For the same molecule, the fluorescence slope in experiment [4] is -0.324 (inactive). Besides, in experiment [5], the NADPH fluorescence slope was -5.8e-05 (inactive). Also, the slope in experiment [6] is 0.00465 (inactive).

For `Cc1ccc(S(=O)(=O)NC(C)C(=O)Nc2ccc(C(N)=O)cc2)cc1` (stereo not given), the cell count in experiment [1] worked out at 707. Moreover, the inhibition in experiment [1] is 1.6% (inactive); in experiment [3], -22.5% (inactive); in experiment [7] it was -2.81% (inactive); in experiment [8] it was 2.56% (inactive). Also, the inhibition of aggregation in experiment [2] was 1.1% (inactive). The results for the nuclei count in experiment [2] and in experiment [3] were 77.4% and 105%, respectively. In experiment [4], the fluorescence slope was -0.521 (inactive). Further, the NADPH fluorescence slope in experiment [5] was 1.6e-05 (inactive). Moreover, in experiment [6], the slope was 0.0049 (inactive).

On to `COc1cc(C(=O)OCC(=O)N(C)Cc2ccccc2)cc(OC)c1OC`, for which the cell count in experiment [1] amounted to 405. The inhibition in experiment [1] is 5.1% (inactive); in experiment [3] it was -264% (inactive); in experiment [7] it was 15.1% (inactive); in experiment [8], 20.6% (inactive). Besides, the inhibition of aggregation in experiment [2] is -1.2% (inactive). The nuclei count is 110% in experiment [2] and 119% in experiment [3]. Further, the fluorescence slope in experiment [4] was -0.535 (inactive). The NADPH fluorescence slope in experiment [5] was -0.00012 (inactive). For the same molecule, in experiment [6], the slope was 0.00533 (inactive).

For `COc1ccc(-c2ccc(Nc3ccc(S(=O)(=O)N4CCCC4)cc3)nn2)cc1OC`, in experiment [1], the cell count amounted to 702. Moreover, the inhibition in experiment [1] is -6.1% (inactive); in experiment [3], -94.1% (inactive); in experiment [7], -5.55% (inactive); in experiment [8], -13.6% (inactive). Moreover, the inhibition of aggregation in experiment [2] is -4.9% (inactive). In addition, the nuclei count in experiment [2] is 103%; in experiment [3] it was 109%. In addition, the fluorescence slope in experiment [4] was -0.601 (inactive). Further, the NADPH fluorescence slope in experiment [5] was -4.3e-05 (inactive). Further, in experiment [6], the slope was 0.004 (inactive).

In the case of `CCOc1ccc(N2C(=O)CC(N3CC(C)OC(C)C3)C2=O)cc1` (stereo not given), the cell count in experiment [1] was found to be 578. Further, the inhibition in experiment [1] was -14.1% (inactive); in experiment [3], 3.9% (inactive); in experiment [7], 9.5% (inactive); in experiment [8], 25.7% (inactive). For the same molecule, the inhibition of aggregation in experiment [2] is -12% (inactive). In addition, the figures for the nuclei count in experiment [2] and in experiment [3] were 104% and 128%, respectively. Also, the fluorescence slope in experiment [4] was -0.357 (inactive). In experiment [5], the NADPH fluorescence slope was 5.9e-06 (inactive). Further, in experiment [6], the slope is 0.00636 (inactive).

Turning to `Cn1c(=O)c2c(nc(CN3CCOCC3)n2CC(O)CO)n(C)c1=O` (stereo not given), the cell count in experiment [1] came out at 474. Moreover, the inhibition in experiment [1] is 44.4% (active); in experiment [3], 10.6% (inactive); in experiment [7], 14.2% (inactive); in experiment [8] it was 23.9% (inactive). The inhibition of aggregation in experiment [2] is 19.2% (inactive). Also, the nuclei count in experiment [2] is 103%; in experiment [3] it was 110%. Moreover, the fluorescence slope in experiment [4] was -0.427 (inactive). Further, the NADPH fluorescence slope in experiment [5] was -2.2e-05 (inactive). Moreover, the slope in experiment [6] was 0.00587 (inactive).
